About 2,000 (36%) of roughly 5,500 compounds were called active. Not shown: some 18% with an inconclusive outcome. Rule as the data show it: active = normalized growth mostly below about 0.91 (no sharp cut-off); inconclusive = no clear call, values can overlap the other calls; inactive = mostly above about 0.92. This is one part of the list.
Assay: chemical genetic growth profiling, strain panel (AID 1159580);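 also: tested at 20 µM; growth read once vehicle control cultures reached saturation at 30 °C; 1 = growth at the plate median or of vehicle wells; lower values mean less growth of the strain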
Conditions: S. cerevisiae deletion strains, growth OD

Measured: normalized growth

CCOC(=O)c1c(C)cc(O)c(C)c1O
inactive: locus YBR021W, strain FUR4, stronger effect = lower value 0.975 | locus YBR229C, strain ROT2, stronger effect = lower value 0.976 | locus YCL029C, strain bik1, stronger effect = lower value 0.955 | locus YDL035C, strain GPR1, stronger effect = lower value 1.01 | locus YDL074C, strain BRE1, stronger effect = lower value 0.981 | locus YDL101C, strain DUN1, stronger effect = lower value 0.986 | locus YDL134C, strain PPH21, stronger effect = lower value 0.979 | locus YDL185W, strain tfp1, stronger effect = lower value 0.969 | locus YDL192W, strain arf1, stronger effect = lower value 0.931 | locus YDR150W, strain NUM1, stronger effect = lower value 0.98 | locus YDR162C, strain NBP2, stronger effect = lower value 0.966 | locus YDR502C, strain sam2, stronger effect = lower value 0.929 | locus YEL061C, strain CIN8, stronger effect = lower value 0.975 | locus YER110C, stronger effect = lower value 0.938 | locus YER155C, strain BEM2, stronger effect = lower value 0.941 | locus YER167W, strain BCK2, stronger effect = lower value 0.961 | locus YGL078C, strain dbp3, stronger effect = lower value 0.968 | locus YGL248W, strain PDE1, stronger effect = lower value 0.992 | locus YGR135W, strain pre9, stronger effect = lower value 0.931 | locus YGR252W, strain gcn5, stronger effect = lower value 1.07 | locus YHR030C, strain SLT2, stronger effect = lower value 0.978 | locus YHR079C, strain IRE1 (second series), stronger effect = lower value 0.945 | locus YHR094C, strain hxt1, stronger effect = lower value 0.932 | locus YHR129C, strain ARP1, stronger effect = lower value 0.988 | locus YHR200W, strain rpn10, stronger effect = lower value 0.933 | locus YIL066C, strain RNR3, stronger effect = lower value 0.999 | locus YIL073C, strain SPO22, stronger effect = lower value 1.02 | locus YIR030C, strain dcg1, stronger effect = lower value 0.952 | locus YJL095W, strain BCK1, stronger effect = lower value 0.936 | locus YJL134W, strain LCB3, stronger effect = lower value 0.965 | locus YJL168C, strain set2, stronger effect = lower value 0.945 | locus YJL187C, strain SWE1 (second series), stronger effect = lower value 0.996 | locus YJR043C, strain POL32, stronger effect = lower value 0.949 | locus YKL009W, strain mrt4, stronger effect = lower value 1.01 | locus YKL068W, stronger effect = lower value 0.945 | locus YKL085W, strain MDH1 (second series), stronger effect = lower value 0.943 | locus YKL085W, strain MDH1, stronger effect = lower value 0.943 | locus YLR039C, strain RIC1, stronger effect = lower value 1.04 | locus YLR058C, strain SHM2, stronger effect = lower value 0.97 | locus YLR102C, strain apc9, stronger effect = lower value 0.946 | locus YLR268W, strain sec22, stronger effect = lower value 0.918 | locus YLR330W, strain CHS5, stronger effect = lower value 0.976 | locus YML016C, strain PPZ1, stronger effect = lower value 0.956 | locus YML032C, strain rad52, stronger effect = lower value 0.917 | locus YML124C, strain tub3, stronger effect = lower value 0.935 | locus YMR078C, strain ctf18, stronger effect = lower value 0.924 | locus YMR223W, strain ubp8, stronger effect = lower value 0.952 | locus YMR263W, strain SAP30, stronger effect = lower value 0.97 | locus YMR307W, strain GAS1, stronger effect = lower value 0.923 | locus YNL067W, strain RPL9B, stronger effect = lower value 0.978 | locus YNL233W, strain BNI4, stronger effect = lower value 0.956 | locus YNL250W, strain rad50, stronger effect = lower value 0.963 | locus YNL271C, strain bni1, stronger effect = lower value 0.941 | locus YNL298W, strain CLA4, stronger effect = lower value 0.964 | locus YNL322C, strain KRE1, stronger effect = lower value 0.968 | locus YNR052C, strain pop2, stronger effect = lower value 0.993 | locus YOL006C, strain TOP1, stronger effect = lower value 0.887 | locus YOL012C, strain htz1 0.713 | locus YOR061W, strain CKA2, stronger effect = lower value 0.98 | locus YOR069W, strain VPS5, stronger effect = lower value 0.975 | locus YOR136W, strain idh2, stronger effect = lower value 0.957 | locus YOR144C, strain elg1, stronger effect = lower value 0.939 | locus YOR184W, strain ser1, stronger effect = lower value 0.89 | locus YOR316C, strain cot1, stronger effect = lower value 0.959 | locus YPL055C, strain LGE1, stronger effect = lower value 0.954 | locus YPR141C, strain kar3, stronger effect = lower value 0.924 | locus YPR163C, strain tif3, stronger effect = lower value 0.918 | locus YPR167C, strain met16, stronger effect = lower value 0.945 | strain wtn01, stronger effect = lower value 0.909
active: locus YDR101C, strain arx1, stronger effect = lower value 0.901 | locus YDR318W, strain mcm21, stronger effect = lower value 0.901 | locus YDR388W, stronger effect = lower value 0.916 | locus YGL086W, strain mad1, stronger effect = lower value 0.916 | locus YIL125W, strain kgd1, stronger effect = lower value 0.922 | locus YKR001C, strain vps1, stronger effect = lower value 0.887 | locus YLR371W, strain rom2, stronger effect = lower value 0.717 | locus YLR418C, strain cdc73, stronger effect = lower value 0.806 | locus YNL307C, strain MCK1, stronger effect = lower value 0.875 | locus YOL147C, strain pex11, stronger effect = lower value 0.914 | locus YPR119W, strain clb2, stronger effect = lower value 0.928

From PubChem BioAssay AID1159580 (chemical genetic matrix, 2015)
